The record followed here is PubChem BioAssay (NCATS).

The structures appear in SMILES notation. Inconclusive results are not listed. Where a call stands in place of a potency, no number is given. Calls of active or inactive are those of the source. The call rests on the fitted dose curve; in most records, active means well fitted curve in the direction sought with a large enough effect; inconclusive means small, poorly fitted or top-dose-only effect, or another doubt; inactive means no such curve, though single readings can be large; an effect the other way counts as inactive or inconclusive.

In one assay the target is Aldehyde dehydrogenase, mitochondrial (Homo sapiens) (UniProt P05091). Kind of assay: qHTS for Inhibitors of the Aldehyde Dehydrogenase Family (ALDH2) Primary screen (AID 2061308). Further: nearly all actives have a fitted effect of over 55% in size. The following applies: ALDH2 enzyme inhibition qHTS, 1536-well; series mostly up to 56 µM. (In qHTS, concentration-response curves come from the screen itself.)
On to `C/C=C/C=C/C=C/C(=O)O[C@@H]1C=C2COC(=O)[C@]2(O)[C@@]2(C)CCCC(C)(C)[C@H]12`, for which the Potency result was “inactive”.
Turning to `COc1ccc2cc3cc(C(=O)Nc4ccc(F)cc4)sc3nc2c1`, the Potency entry is “inactive”.
Take `O=C(Nc1ccc(Cl)cc1)Nc1cccc(-c2cccc(N3CCCC3)n2)c1`: the Potency entry is “inactive”.
Consider `CC1(C)CCC(C)(C)c2cc([S+](=O)([O-])N3CCN([S+](=O)([O-])c4c(F)cccc4F)CC3)ccc21`, for which the Potency entry is “inactive”.
The same measure, in the same setting: to `O=C1Nc2ccccc2/C1=C\c1ccc(O)cc1` belongs “inactive”.
For the compound `CC(=O)Nc1sc2c(c1-c1ccc3nc[nH]c3c1)CCNC2`, the Potency entry was “inactive”.
`CC1(C)CC[C@]2(C(=O)O)CC[C@]3(C)C(=CCC4[C@@]5(C)CC[C@H](O[C@@H]6O[C@H](C(=O)O)[C@@H](O)[C@H](O[C@@H]7O[C@H](CO)[C@H](O)[C@H](O)[C@H]7O)[C@H]6O[C@@H]6O[C@H](CO)[C@@H](O)[C@H](O)[C@H]6O)C(C)(C)C5CC[C@]43C)[C@@H]2C1` (stereo not given in full): the activity change, negative = inhibition was -3.97% [at 11.2 µM] (inactive).
For the compound `O=C(Cc1nnc(-c2cc3ccccc3[nH]2)o1)Nc1cc(C(F)(F)F)ccc1Cl`, the Potency result is “inactive”.
Regarding `CNC(=O)C1=C(C)NC(Nc2nc3ccccc3o2)=NC1c1nn(C)cc1Cl` (stereo not given), the Potency entry is “inactive”.
Consider `O=C(Nc1ccc(-c2nc3ccccc3[nH]2)cc1)c1ccc2ncccc2c1`, for which the Potency entry was “inactive”.
Turning to `C/C=C/C=C/C=C/C(=O)O[C@@H]1C=C(CO)[C@](O)(CO)[C@@]2(C)CCCC(C)(C)[C@H]12`, the Potency result was “inactive”.
As to `COc1cccc(C2c3c(ncn(-c4ccccc4C)c3=N)Oc3ccc4ccccc4c32)c1` (stereo not given), the Potency result was “inactive”.
As for `CC(=O)Nc1nc(-c2ccc3c(c2)CCN3C(=O)c2ccccc2C)c(C)s1`, the Potency result was “inactive”.
As to `CCCn1c(-c2ccc(F)cc2)nc2c(NCCCN(CCO)CCO)nc(C)nc21`, the Potency entry was “inactive”.
Turning to `O=C(NCc1cccnc1)C1CCN(S(=O)(=O)c2cccs2)CC1`, the Potency entry was “inactive”.
`Cc1csc(CNc2ncnc3ccc(-c4ccco4)cc23)c1`: the Potency entry is “inactive”.
The same measure, in the same setting: for `CS(=O)(=O)c1ccc(C(=O)OCC(=O)N2CCC(Cc3ccccc3)CC2)cc1[N+](=O)[O-]` the value was “inactive”; for `COCCNc1cc2c(cc1[S+](=O)([O-])Nc1ccc(C)c(C)c1)CCC(=O)N2`, “inactive”.
As for `C/C1=C\CCC2=CC(OC2=O)C(C)(C)/C=C/C1=O` (stereo not given), the Potency result was “inactive”.
As to `C=CCNc1oc(-c2cccnc2)nc1C#N`, the Potency result was “inactive”.
For the compound `Nc1ccc(NC(=O)Nc2nnc(-c3ccncc3)s2)cc1C(F)(F)F`, the Potency entry was “inactive”.
For the compound `COc1ccc(C2=Nn3c(nnc3-c3ccccc3C)SC2)cc1OC`, the Potency entry was “inactive”.
With `C=C1C[C@]23C[C@@]1(O)CC[C@H]2[C@@]12C=C[C@H](O)[C@@](C)(C(=O)O1)[C@H]2[C@@H]3C(=O)O`, the Potency result was “inactive”.
As to `Oc1cccc2cc(CNc3ccccc3F)cnc12`, the Potency result is “inactive”.
Turning to `O=S(=O)(NCCCCCNS(=O)(=O)c1c(F)cccc1F)c1ccc2c(c1)OCCO2`, the Potency entry is “inactive”.
Still for that read-out and setting: to `Cc1ccc(C(=O)Nc2ccc(N3CCOCC3)cc2)cc1` belongs “inactive”.
On the same count and under the same terms, for `FC(F)(F)c1cccc(CSc2nc3ncc(Br)cc3[nH]2)c1` the value was “inactive”; for `Cc1cc2c(s1)c1cnn(Cc3cccc(F)c3)c(=O)c1n2C`, “inactive”.
With `CCCn1c(-c2ccc(F)cc2)nc2c(NCC3CCCN3CC)nc(C)nc21` (stereo not given), the Potency result is “inactive”.
For `O=C(Nc1ccc(-c2nc3ccccc3[nH]2)cc1)c1ccc2n[nH]nc2c1`, the Potency entry is “inactive”.
Take `CC(C)c1ccccc1-c1ncc(N)c(NCc2ccc(-c3cccnc3)cc2)n1`: the Potency entry is “inactive”.
Take `CC1OC2O[C@H]3[C@@H](OCC(O)[C@H]3O)OC(=O)C34CCC(C)(C)CC3C3=CCC5C6(C)CC(O)C(OC7OC(CO)C(O)C(O)C7O[C@@H]7OC[C@H](OC(=O)CC(C)(O)CC(=O)OC1C(OC1OCC(O)C(O)C1O)C2O)[C@@H](O)[C@H]7O)C(C)(CO)C6CCC5(C)C3(C)CC4` (stereo not given in full): the Potency result was “inactive”.
For the compound `FC(F)(F)c1ccccc1-c1nc(NCc2ccc(C3CCCCC3)cc2)c2ccccc2n1`, the Potency result is “inactive”.
Same read-out and setting: for `O=C(CNC(=O)C1CCCCC1)OC(C(=O)Nc1cc(C(F)(F)F)ccc1Cl)c1ccccc1` (stereo not given) the value was “inactive”.
Turning to `O=S(=O)(c1ccc2c(c1)OCCO2)N1CCN(S(=O)(=O)c2ccc3nc(Cl)c(Cl)nc3c2)CC1`, the Potency entry was “inactive”.
For `O=C(Cn1nc(C2CCCCC2)ccc1=O)NCCc1ccccc1`, the Potency entry is “inactive”.
As to `CCOC(=O)C1CCN(C(=O)C(C)(C)NC(=O)Nc2ccc(Oc3ccccc3)cc2)CC1`, the Potency result was “inactive”.
In the case of `Cc1ccc(NC(=O)c2ccc3c(c2)CCC(=O)N3)cc1C`, the Potency entry was “inactive”.
On the same count and under the same terms, to `Cc1ccccc1C(=O)NCC(=O)OC(C(=O)Nc1cc(C(F)(F)F)ccc1Cl)c1ccccc1` (stereo not given) belongs “inactive”; to `Cc1cccc(C)c1SC1=NS(=O)(=O)c2ccccc21`, “inactive”.

The next assay deals with Retinaldehyde dehydrogenase 3 (Homo sapiens) (UniProt P47895). Kind of assay: qHTS for Inhibitors of the Aldehyde Dehydrogenase Family (ALDH1A3) Primary screen (AID 2061315). The following applies: ALDH inhibition qHTS; series mostly up to 56 µM.
As to `C/C=C/C=C/C=C/C(=O)O[C@@H]1C=C2COC(=O)[C@]2(O)[C@@]2(C)CCCC(C)(C)[C@H]12`, the Potency entry is “inactive”.
For `COc1ccc2cc3cc(C(=O)Nc4ccc(F)cc4)sc3nc2c1`, the Potency result is “inactive”.
For the compound `O=C(Nc1ccc(Cl)cc1)Nc1cccc(-c2cccc(N3CCCC3)n2)c1`, the Potency entry is “inactive”.
For the compound `CC1(C)CCC(C)(C)c2cc([S+](=O)([O-])N3CCN([S+](=O)([O-])c4c(F)cccc4F)CC3)ccc21`, the Potency entry was “inactive”.
`O=C1Nc2ccccc2/C1=C\c1ccc(O)cc1`: the Potency result is “inactive”.
`CC(=O)Nc1sc2c(c1-c1ccc3nc[nH]c3c1)CCNC2`: the Potency result was “inactive”.
Consider `CC1(C)CC[C@]2(C(=O)O)CC[C@]3(C)C(=CCC4[C@@]5(C)CC[C@H](O[C@@H]6O[C@H](C(=O)O)[C@@H](O)[C@H](O[C@@H]7O[C@H](CO)[C@H](O)[C@H](O)[C@H]7O)[C@H]6O[C@@H]6O[C@H](CO)[C@@H](O)[C@H](O)[C@H]6O)C(C)(C)C5CC[C@]43C)[C@@H]2C1` (stereo not given in full), for which the activity change, negative = inhibition was 11.9% [at 11.2 µM] (inactive).
Consider `O=C(Cc1nnc(-c2cc3ccccc3[nH]2)o1)Nc1cc(C(F)(F)F)ccc1Cl`, for which the Potency result is “inactive”.
With `CNC(=O)C1=C(C)NC(Nc2nc3ccccc3o2)=NC1c1nn(C)cc1Cl` (stereo not given), the Potency result is “inactive”.
Same read-out and setting: to `O=C(Nc1ccc(-c2nc3ccccc3[nH]2)cc1)c1ccc2ncccc2c1` belongs “inactive”; to `C/C=C/C=C/C=C/C(=O)O[C@@H]1C=C(CO)[C@](O)(CO)[C@@]2(C)CCCC(C)(C)[C@H]12`, “inactive”; to `COc1cccc(C2c3c(ncn(-c4ccccc4C)c3=N)Oc3ccc4ccccc4c32)c1` (stereo not given), “inactive”.
For `CC(=O)Nc1nc(-c2ccc3c(c2)CCN3C(=O)c2ccccc2C)c(C)s1`, the Potency entry was “inactive”.
On the same count and under the same terms, to `CCCn1c(-c2ccc(F)cc2)nc2c(NCCCN(CCO)CCO)nc(C)nc21` belongs “inactive”; to `O=C(NCc1cccnc1)C1CCN(S(=O)(=O)c2cccs2)CC1`, “inactive”; to `Cc1csc(CNc2ncnc3ccc(-c4ccco4)cc23)c1`, “inactive”.
In the case of `CS(=O)(=O)c1ccc(C(=O)OCC(=O)N2CCC(Cc3ccccc3)CC2)cc1[N+](=O)[O-]`, the Potency entry was “inactive”.
`COCCNc1cc2c(cc1[S+](=O)([O-])Nc1ccc(C)c(C)c1)CCC(=O)N2`: the Potency result was “inactive”.
Same read-out and setting: to `C/C1=C\CCC2=CC(OC2=O)C(C)(C)/C=C/C1=O` (stereo not given) belongs “inactive”.
The same measure, in the same setting: for `C=CCNc1oc(-c2cccnc2)nc1C#N` the value was “inactive”; for `Nc1ccc(NC(=O)Nc2nnc(-c3ccncc3)s2)cc1C(F)(F)F`, “inactive”; for `COc1ccc(C2=Nn3c(nnc3-c3ccccc3C)SC2)cc1OC`, “inactive”.
As to `C=C1C[C@]23C[C@@]1(O)CC[C@H]2[C@@]12C=C[C@H](O)[C@@](C)(C(=O)O1)[C@H]2[C@@H]3C(=O)O`, the Potency entry is “inactive”.
Regarding `Oc1cccc2cc(CNc3ccccc3F)cnc12`, the Potency entry was “inactive”.
Take `O=S(=O)(NCCCCCNS(=O)(=O)c1c(F)cccc1F)c1ccc2c(c1)OCCO2`: the Potency entry was “inactive”.
The same measure, in the same setting: for `Cc1ccc(C(=O)Nc2ccc(N3CCOCC3)cc2)cc1` the value was “inactive”.
Take `FC(F)(F)c1cccc(CSc2nc3ncc(Br)cc3[nH]2)c1`: the Potency entry was “inactive”.
Same read-out and setting: for `Cc1cc2c(s1)c1cnn(Cc3cccc(F)c3)c(=O)c1n2C` the value was “inactive”; for `CCCn1c(-c2ccc(F)cc2)nc2c(NCC3CCCN3CC)nc(C)nc21` (stereo not given), “inactive”; for `O=C(Nc1ccc(-c2nc3ccccc3[nH]2)cc1)c1ccc2n[nH]nc2c1`, “inactive”.
As for `CC(C)c1ccccc1-c1ncc(N)c(NCc2ccc(-c3cccnc3)cc2)n1`, the Potency entry is “inactive”.
On to `CC1OC2O[C@H]3[C@@H](OCC(O)[C@H]3O)OC(=O)C34CCC(C)(C)CC3C3=CCC5C6(C)CC(O)C(OC7OC(CO)C(O)C(O)C7O[C@@H]7OC[C@H](OC(=O)CC(C)(O)CC(=O)OC1C(OC1OCC(O)C(O)C1O)C2O)[C@@H](O)[C@H]7O)C(C)(CO)C6CCC5(C)C3(C)CC4` (stereo not given in full), for which the Potency entry is “inactive”.
Same read-out and setting: for `FC(F)(F)c1ccccc1-c1nc(NCc2ccc(C3CCCCC3)cc2)c2ccccc2n1` the value was “inactive”; for `O=C(CNC(=O)C1CCCCC1)OC(C(=O)Nc1cc(C(F)(F)F)ccc1Cl)c1ccccc1` (stereo not given), “inactive”; for `O=S(=O)(c1ccc2c(c1)OCCO2)N1CCN(S(=O)(=O)c2ccc3nc(Cl)c(Cl)nc3c2)CC1`, “inactive”.
Regarding `O=C(Cn1nc(C2CCCCC2)ccc1=O)NCCc1ccccc1`, the Potency entry is “inactive”.
With `CCOC(=O)C1CCN(C(=O)C(C)(C)NC(=O)Nc2ccc(Oc3ccccc3)cc2)CC1`, the Potency result was “inactive”.
For the compound `Cc1ccc(NC(=O)c2ccc3c(c2)CCC(=O)N3)cc1C`, the Potency result is “inactive”.
As to `Cc1ccccc1C(=O)NCC(=O)OC(C(=O)Nc1cc(C(F)(F)F)ccc1Cl)c1ccccc1` (stereo not given), the Potency entry is “inactive”.
Same read-out and setting: for `Cc1cccc(C)c1SC1=NS(=O)(=O)c2ccccc21` the value was “inactive”.
